# Screening results (PubChem BioAssay)
# Only some compounds are listed: those with a hit (about 4.6% of all), similar ones and a draw of the others.
# tim10-1 inh = growth inhibitors of tim10-1 mutant yeast; S. cerevisiae tim10-1 ts strain growth, BacTiter-Glo, 24 h; inhibition, % at 20 µM; actives 2.2% (n = 330,000);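 active = inhibition of at least 40%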;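 note: mutant grown at 25 °C; 0% = DMSO wells with yeast and 100% = wells holding no yeast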
# tim23-1 inh = tim23-1 yeast growth inhibition. S. cerevisiae tim23-1 growth, BacTiter-Glo luminescence, 24 h. inhibition, % at 20 µM. actives 1.3% (n = 330,000). AID 463212;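 active = growth inhibition of the mutant yeast at or above 50%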;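 note: temperature-sensitive mutant grown at 25 °C; plate controls were DMSO-treated mutant yeast for no effect and medium wells lacking yeast for full effect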
# PfHsp90 yeast 2 = growth inhibition of yeast expressing Plasmodium Hsp90; actives 0.32% (n = 310,000); inhibition, % at 9.4 µM; S. cerevisiae expressing PfHsp90, BacTiter-Glo ATP, 48 h; yeast lacking PDR1 and PDR3 efflux regulators;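 active = every replicate shows inhibition above about 80%, whatever the replicate mean, limit read from the data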;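 note: 0% = DMSO neutral controls and 100% = 20 µM radicicol positive controls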
# SKKanGAS inh = blocks kanamycin growth of S. pyogenes SKKanGAS strain; actives 1.3% (n = 300,000); BacTiter-Glo, 6 h; inhibition, % at 7.5 µM; AID 1662;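 active = mean replicate score, as percent of positive control median, at least 50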;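 note: strain carries kanamycin resistance gene driven by streptokinase promoter and grows in 40 µg/ml kanamycin; loss of luminescence reflects streptokinase promoter inhibition or plain growth inhibition; 0% = median of DMSO wells and 100% = positive control at its reference dose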
# TIM10 inh = growth inhibitors of TIM10 yeast strain; actives 1.4% (n = 330,000); S. cerevisiae TIM10 strain growth, BacTiter-Glo luminescence, 24 h; inhibition, % at 10 µM; AID 463195;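 active = inhibition of 40% or more at the single tested concentration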;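 note: wild-type TIM10 isogenic control strain grown at permissive 25 °C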
# NLRP3 yeast inh = NALP3 inhibition in yeast. Yeast reconstituted NLRP3/ASC/caspase-1, beta-gal luminescence, 24 h. actives 0.39% (n = 330,000). inhibition, % at 10 µM;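 active = inhibition of 50% or more; inactive = inhibition below 50%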;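 note: plate controls were induced DMSO wells for no effect and uninduced yeast grown without galactose for full effect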
# tim23-1 conf = confirmation of tim23-1 mutant yeast growth inhibitors; S. cerevisiae tim23-1 growth, BacTiter-Glo luminescence, 24 h; inhibition, % at 20 µM; shares compounds with tim23-1 inh; AID 463218; actives 83% (n = 4,400);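 active = inhibition above about 39% in either of two replicate wells at 20 µM, limit read from the data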;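 note: temperature-sensitive tim23-1 mutant grown at 25 °C; 0% = DMSO wells with yeast and 100% = medium wells without yeast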
# An asterisk follows results filed as active; x = no result given; ! = not confirmed by another sample.
SMILES,tim10-1 inh,tim23-1 inh,PfHsp90 yeast 2,SKKanGAS inh,TIM10 inh,NLRP3 yeast inh,tim23-1 conf
COc1ccccc1OCC(=O)N(Cc1nnc(-c2ccccc2Cl)o1)C1CC1,13,11,-6,6,13,13,x
COc1cccc(N2CCN(CC(=O)Nc3nc(C)c(C(=O)N(C)C)s3)CC2)c1,9,10,15,6,-7,4,x
CCC(C)(C)C1CCc2[nH]nc(C(=O)NC(C)C)c2C1 (stereo unspecified),36,53*,-1,x,22,9,53*
Cc1ccc(C(C)C)c2c1C(c1ccc3c(c1)OCO3)CC(=O)O2 (stereo unspecified),28,60*,-18,x,10,x,39*
O=C1CS(=O)(=O)N(Cc2ccc(F)cc2)c2ccccc21,30,53*,-2,x,25,x,47*
CCCCN(C(=O)c1ccc2c(c1)OCCO2)c1c(N)n(CCCC)c(=O)[nH]c1=O,27,59*,7,-10,14,10,57*
CSc1ncccc1C(=O)OCC(=O)c1ccc(C)s1,-10,-2,x,x,-10,3,x
Clc1ccc(-c2cn3cccnc3n2)cc1Cl,19,54*,-7,2,22,-6,33
c1ccc(Oc2nc(Oc3ccccc3)nc(N3CCOCC3)n2)cc1,40,27,10,4,6,14,x
C[C@H]1COC(=O)[C@H](Cc2ccc(F)cc2)C/C=C\C[C@H](CC(=O)NCCO)C(=O)N1,-13,5,-7,x,0,9,x
CCC(C(=O)N(C(C)C)C(C)C)c1ccccc1 (stereo unspecified),7,-6,16,x,-7,23,x
O=C(Nc1ccc(S(=O)(=O)N2CCCC2)cc1)c1ccc([N+](=O)[O-])o1,19,52*,-9,x,35,1,34*
Clc1ccccc1CSc1cnnc2ccccc12,x,x,15,x,x,x,x
COc1cc(C(=O)OCC(=O)Nc2nnc(-c3ccccc3)o2)cc(OC)c1OC,-9,-2,x,31,-9,14,x
O=C(CN1CCc2cc3c(cc2C1)OCCCO3)Nc1cccc(Br)c1,39,60*,2,1,-1,3,74*
COc1cc(Cl)c(C)cc1NC(=O)CN(C)C1CCS(=O)(=O)C1 (stereo unspecified),-1,-1,x,x,6,17,x
CCOC(=O)c1c(NC(=O)CSc2nnnn2-c2ccc(OC)cc2)sc(C)c1C,21,50*,5,-9,-1,3,82*
CC(Sc1nncn1C)C(=O)Nc1ccc(N2CCCCC2)cc1 (stereo unspecified),-6,-8,0,x,3,7,x
CCN(CC)CCN(Cc1cc2cc3c(cc2[nH]c1=O)OCO3)C(=S)NCCOC,-24,-8,21,-1,-2,-1,x
O=C(NNC(=O)C1[C@H]2CCCC[C@@H]12)NC1CCCCC1 (stereo partly specified),13,9,-12,2,0,8,x
CCCCCN=Cc1c(C)[nH]n(-c2nc3ccccc3s2)c1=O,21,56*,36,13,12,4,48*
Cc1ccc(C(C)NC(=O)C2CCCC2)c(C)c1 (stereo unspecified),4,5,14,3,-10,7,x
COc1ccc(NC(=O)c2c(NC(=O)CNCc3ccco3)sc3c2CCC3)cc1,16,9,-5,8,22,2,x
Nc1cc([N+](=O)[O-])cc2oc(-c3ccccc3)cc12,27,54*,-10,12,7,43,45*
O=C/C=C/c1coc2ccc3ccccc3c2c1=O,24,40,x,0,7,28,x
SMILES,tim10-1 inh,tim23-1 inh,PfHsp90 yeast 2,SKKanGAS inh,TIM10 inh,NLRP3 yeast inh,tim23-1 conf
COC(=O)c1cccc(NC(=O)c2ccc(OC)c(Cl)c2)c1,11,57*,x,-6,15,26,48*
O=C(c1ccccc1)N1N=C(c2cccs2)CC1c1ccccc1O (stereo unspecified),12,57*,3,-11,14,15,43*
CC1CCc2c(sc3nc(C(C)(C)C)nc(N4CCN(C(=O)CCl)CC4)c23)C1 (stereo unspecified),21,50*,59,70*,24,14,53*
CCN(CC(=O)Nc1c(F)cccc1F)C(=O)C1CC1C (stereo unspecified),-21,-14,2,-2,3,20,x
COc1ccccc1NC(=O)c1ccc(NC(=O)C2CC2C)cc1 (stereo unspecified),31,52*,-9,x,34,6,48*
O=C(NCc1csc(-c2cccs2)n1)Nc1cccc(Cl)c1,24,53*,-1,-4,37,26,64*
O=C(CN1CCN(S(=O)(=O)c2ccc3ccccc3c2)CC1)Nc1ccc(N2CCOCC2)cc1,33,18,9,8,13,9,x
CC1=NN(c2nc3ccccc3[nH]2)C(=O)C1Cc1ccccc1 (stereo unspecified),21,67*,x,89*,13,4,56*
C=CCn1c(=O)c(CCC(=O)Nc2ccc(N3CCOCC3)cc2)nc2cc(C(F)(F)F)ccc21,7,-5,-13,-1,16,30,x
CC1(C)CC(=O)C(N=Nc2ccc3ncsc3c2)=C(O)C1,2,60*,-6,0,14,-3,30
Cn1cc([N+](=O)[O-])c(C(=O)Nc2cc(Oc3ccccc3)cc([N+](=O)[O-])c2)n1,x,x,1,7,x,x,x
CC(=O)n1cc(N(C(=O)CCl)c2ccc(C)cc2)c2ccccc21,35,69*,-7,-5,22,12,36
COc1ccc(-c2nc3ccccc3c(=O)n2O)cc1,40,58*,13,8,31,48,52*
CCOC(=O)Cc1csc(NC(=O)c2ccncc2)n1,-11,12,-1,5,5,20,x
COc1ccc(C(=O)NNC(=S)Nc2ccccc2)cc1,8,-8,21,0,1,7,x
COc1ccc(Cn2c(C)nc([N+](=O)[O-])c2SCC(=O)O)cc1[N+](=O)[O-],3,55*,-10,26,-10,23,4
Cc1ccc(C(=O)NNC(=O)c2ccco2)cc1,4,-5,-5,3,2,-9,x
Cc1ccc2nc(-c3ccc(N)cc3)sc2c1,13,53*,5,54*,20,4,58*
COc1cc(OC)cc(C(=O)Nc2ccc(Nc3ccccc3)cc2)c1,-10,72*,3,22,23,28,59*
CCC(c1nnc(SCC(=O)NC2CCCCC2)n1Cc1ccccc1)N(C)C (stereo unspecified),-7,4,-12,-2,-2,19,x
Cc1ccc(C)c(-n2cc(CN3CCCN(C=O)CC3)c(-c3ccccc3)n2)c1,11,16,23,-5,14,-1,x
C=CCNC(=O)C(=O)Nc1ccc2c(c1)N(S(=O)(=O)c1cccs1)CCC2,35,51*,9,10,35,16,42*
Cc1ccc(C2CC(c3cccs3)=NN2C(=O)CCl)cc1 (stereo unspecified),25,64*,-49,10,35,31,-29
